Luc counter: Counterscreen for Luciferase (Kinase-Glo TM) Inhibition | Luciferin 4-monooxygenase (Photuris pensylvanica), Q27757 | Kinase-Glo luciferase, ATP luminescence, 8 min | Potency, µM (doses to about 38.3 µM), for inactives: at the top dose activity change, negative = inhibition, usual class: inhibitors | actives 0.28% (n = 200,000); also: nearly all actives have a fitted effect of over 60% in size
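Recombinant Kinase-Glo luciferase, 10 uM ATP (linear range), luciferin; imidazole pH 7.2 / KCl / MgCl2 / Tween / BSA buffer; 8 min RT; luminescence.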
VP16 counter: VP16 counterscreen qHTS for inhibitors of ROR gamma transcriptional activity | Drosophila S2 Gal4-VP16 UAS-luciferase, luminescence, 20 h | Potency, µM (doses to about 53.6 µM), inactives show at the highest dose activity, negative = inhibition, hits mostly inhibitors | actives 3.5% (n = 310,000);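 also: Gal4-VP16 expression switched on by copper sulfate through the metallothionein promoter; nearly all actives have a fitted effect of over 50% in size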
RORg inh: qHTS for inhibitors of ROR gamma transcriptional activity; actives 5.4% (n = 310,000); Potency, µM (titrated, usually from 53.6 µM), for inactives: top-dose activity change, negative = inhibition, actives largely listed as inhibitors; AID 2551, 2010; Drosophila S2 Gal4-RORgamma UAS-luciferase reporter, 20 h; Nuclear receptor ROR-gamma (Mus musculus), P51450; also: nearly all actives have a fitted effect of over 60% in size
Target sequence (P51450 whole entry, looked up, the tested form may be a part): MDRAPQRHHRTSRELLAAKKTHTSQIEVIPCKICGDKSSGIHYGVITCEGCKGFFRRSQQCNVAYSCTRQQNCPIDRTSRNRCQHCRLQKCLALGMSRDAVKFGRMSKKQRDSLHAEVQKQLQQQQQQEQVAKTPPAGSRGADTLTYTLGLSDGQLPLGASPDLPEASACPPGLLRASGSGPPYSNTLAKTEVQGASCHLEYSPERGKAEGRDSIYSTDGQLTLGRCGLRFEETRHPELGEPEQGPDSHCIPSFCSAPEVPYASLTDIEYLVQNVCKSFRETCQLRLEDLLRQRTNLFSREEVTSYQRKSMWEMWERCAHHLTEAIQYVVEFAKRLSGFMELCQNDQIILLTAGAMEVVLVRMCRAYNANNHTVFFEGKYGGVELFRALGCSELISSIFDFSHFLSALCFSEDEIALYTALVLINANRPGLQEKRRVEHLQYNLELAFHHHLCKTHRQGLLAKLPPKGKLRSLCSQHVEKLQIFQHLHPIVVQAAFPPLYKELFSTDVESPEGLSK
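A Gal4/UAS one-hybrid system in insect cells: metallothionein-promoter Gal4–ROR gamma fusion plus Photinus luciferase reporter. Copper sulfate 700 uM final, 20 hr ambient incubation, luminescent detection after 10 min with reagent.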
Active calls of the source: *; ? = inconclusive; . = no result shown; [ ] = another dose, or the depositor's remark. Shown are actives, neighbours in structure and some others; about 6.2% of the full set was active somewhere. Calls follow the shape of the dose curve; as a rule, active = well fitted curve in the direction sought with a large enough effect; inconclusive = small, poorly fitted or top-dose-only effect, or another doubt; inactive = no such curve, though single readings can be large; an effect the other way counts as inactive or inconclusive. % is scaled to controls: 0 for no effect and ±100 for the full control effect; potency is read from the fitted curve at half-maximal effect.

SMILES | Luc counter | VP16 counter | RORg inh
CC(C)(C)OC(=O)NNC(=O)c1ccc(Cl)cc1 | -2% | -5% | -4%
CC(C)NC(=O)c1ccc(CS(=O)(=O)c2ccc(Br)cc2)o1 | -1% | 5% | 26%
O=C(c1cc(C(=O)N2CCOCC2)c2nc3ccccc3n2c1)c1cc(Cl)cc(Cl)c1O | . | 0% | 15%
C/C(=N\NC(=O)c1cc(Cl)ccc1O)c1ccc(Br)s1 | -1% | 2.5µM* | 6.3µM*
COc1ccc(N2CCN(C(=O)CCN3C(=O)c4ccccc4S3(=O)=O)CC2)cc1 | . | 3% | 19%
COc1cccc(CNC(=S)Nc2cc(C)cc(C)c2)c1 | 1% | -16%[10 µM] | 4.5µM*
CC1=C(C(=O)OC2CCCCC2)C(c2cccs2)n2c(nc3ccccc32)N1 (stereo not given) | 2% | ? | 4.5µM*
C#C[C@@]1(O)CC[C@@H]2[C@H]3CCC4=C/C(=N\O)CC[C@H]4[C@@H]3CC[C@]21CC | . | -23% | -13%
CN1CCN(C(=S)NC(=O)c2ccccc2Br)CC1 | . | 11µM* | 7.1µM*
CCc1ccc(NC(=S)N2CCN(S(=O)(=O)c3ccccc3)CC2)cc1 | . | ? | 18µM*
COc1ccc(CCNC(=O)C(=O)NCc2ccccn2)cc1 | 3% | 3% | 0%
Cc1ccc(CN(C)C(=O)c2cc(Br)c(Br)s2)o1 | . | 7% | -4%
COc1ccccc1NC(=O)c1nc[nH]c1C(=O)Nc1ccccc1OC | 1% | ? | 2µM*
